MITF primary – human MITF inhibition, primary screen | inhibition, % at 2.6 µM | AlphaScreen MITF homodimerization, bead proximity signal | O75030 | AID 1259374 | hit rate 0.91% among 650,000; in the data active means inhibition above about 50%;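 further: 0% = vehicle wells with protein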
Target sequence (O75030 whole entry, looked up): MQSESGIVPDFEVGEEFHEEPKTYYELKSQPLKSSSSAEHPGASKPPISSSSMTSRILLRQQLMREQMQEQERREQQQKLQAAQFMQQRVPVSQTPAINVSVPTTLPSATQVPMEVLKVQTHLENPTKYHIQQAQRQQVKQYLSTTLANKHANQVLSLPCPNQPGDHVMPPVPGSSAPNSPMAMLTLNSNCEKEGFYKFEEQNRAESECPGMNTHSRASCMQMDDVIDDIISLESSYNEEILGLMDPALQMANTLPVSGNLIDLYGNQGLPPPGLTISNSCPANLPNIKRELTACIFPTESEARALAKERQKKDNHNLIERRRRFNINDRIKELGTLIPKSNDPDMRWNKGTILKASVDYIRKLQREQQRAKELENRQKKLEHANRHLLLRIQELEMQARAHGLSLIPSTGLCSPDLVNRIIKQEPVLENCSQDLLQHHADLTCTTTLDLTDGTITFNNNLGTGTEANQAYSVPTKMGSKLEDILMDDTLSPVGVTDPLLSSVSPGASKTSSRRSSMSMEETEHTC
FBW7 activator – human FBW7 E3 ligase activation, primary screen. AlphaScreen FBW7–phospho-cyclin E peptide binding, activator screen. normalized activity (activation), % at 26.1 µM. hit rate 0.13% among 650,000; in the data active means normalized activity above about 1.9%;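 further: purified mutant Fbw7 with reduced substrate affinity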
GPR151 activ – human GPR151 activation. Q8TDV0. PathHunter beta-arrestin GPR151 cells, luminescence. activation, % at 11.2 µM. hit rate 1% among 650,000. AID 1508602; in the data active means activation above about 4.9%;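 further: 0% = median of compound wells and 100% = cells with positive control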
TEAD-YAP block – TEAD-YAP interaction inhibition | inhibition, % at 9.12 µM | HEK-TIYL cells, TEAD-Gal4/YAP UAS-luciferase luminescence | AID 1259422 | hit rate 1.4% among 640,000; in the data active means inhibition above about 32%;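 further: 0% = median of test compound wells and 100% = reference inhibitor wells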
MITF confirm – confirmation of human MITF inhibitors | AID 1259372 | shares compounds with MITF primary | AlphaScreen MITF homodimerization, biotin/His-MITF beads | inhibition, % at 2.6 µM | hit rate 16% among 4,700;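 active means inhibition above a cutoff derived from the DMSO control wells, cut at about 28% in these data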;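 further: 0% = MITF dimer wells with DMSO only; inhibitors lower the bead chemiluminescence by keeping MITF from dimerizing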
AS interf DR – optically interferes with AlphaScreen signal in dose response | IC50, µM | AID 1259373 | shares compounds with MITF primary | AlphaScreen optical interference counterscreen, cell-free | hit rate 6% among 480; call rule not given here
AlphaScreen intf2 – optically interferes with AlphaScreen signal. shares compounds with MITF primary. LysRS AlphaScreen counterscreen, signal interference, triplicate. inhibition, % at 2.6 µM. hit rate 7.6% among 4,700. AID 1259376;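 active means inhibition above a cutoff derived from the DMSO control wells, cut at about 30% in these data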
An asterisk follows results filed as active; / = no result shown. Most compounds without a hit are left out; they make up all but 3.5% or so of the library.

SMILES | MITF primary | FBW7 activator | GPR151 activ | TEAD-YAP block | MITF confirm | AlphaScreen intf2 | others
CC1CN(CC(=O)Nc2ccc(F)cc2)CC(C)O1 (stereo not given) | 55* | 0 | 3 | 4 | 13 | 13
CCCCS(=O)(=O)N1CCN(CC(=O)c2cccs2)CC1 | 61* | 0 | 0 | 2 | 5 | 20
CCOC(=O)CCCCC(=O)c1[nH]c(=O)n(C)c1C | 106* | -2 | 1 | 0 | 95* | 80*
O=C(Nc1ccc(Oc2ccccc2)cc1)c1cnc(-c2cccs2)s1 | 53* | 0 | 1 | -3 | 23 | -4
Cn1cc(-c2ccc3nc(Nc4ccc(-n5cnc(N6CCOCC6)n5)cc4)ncc3c2)cn1 | 36 | 0 | 0 | -8 | / | /
CC(O)CNCCCCOc1ccc2ccccc2c1Br (stereo not given) | 71* | 0 | 1 | 3 | 53* | 40*
CSc1ccc(CN2CCN(C(=O)C(c3ccccc3)c3ccccc3)CC2)cc1 | 53* | 0 | -2 | -3 | 0 | 0
COc1ccc(OC)c(CN2CCN(Cc3ccccc3Cl)CC2)c1 | 77* | 0 | -1 | -2 | 14 | 16
CCOc1ccc(NC(=O)C/C(C)=N/NC(=O)COc2ccc(OC)cc2)cc1 | -19 | 0 | 4 | -11 | / | /
CCOC(=O)C1CCN(C(=O)C2CCN(Cc3cccc(OC)c3)CC2)CC1 | 52* | 0 | 1 | 10 | 6 | 6
CN1CCN(c2ccnc3c(-c4ccc(Cl)cc4)cnn23)CC1 | -9 | 0 | 0 | -54 | / | /
COCCN1CCCc2ccc(NC(=O)c3ccc(C)cc3)cc21 | 54* | 1 | -2 | -54 | 7 | 2
COc1ccc(Br)cc1CN1CCCC(C(=O)N2CCCCC2)C1 (stereo not given) | 84* | 0 | 0 | 6 | 9 | 19
CC(C)(C)c1nnc(NC(=O)CN2C(=O)C3C4C=CC(C4)C3C2=O)s1 (stereo not given) | 68* | 0 | 0 | 4 | 1 | -10
NC1CCN(Cc2cccc(F)c2)CC1 | -13 | 0 | 0 | -2 | / | /
O=C(O)CN(CCOCCOCCN(CC(=O)O)CC(=O)O)CC(=O)O | -1 | 0 | 2 | -3 | / | /
Nc1cc(-c2ccccc2)nc2ccccc12 | 3 | 0 | -1 | 13 | / | /
Cc1ccc(NC(=O)/C(=C/c2ccc(Br)cc2)NC(=O)c2ccc(C)cc2)cc1 | 10 | 0 | 0 | -7 | / | /
CCCCOc1ccc(CN2CCN(CCOCCO)CC2)cc1 | 76* | 0 | 2 | 6 | 18 | -1
COc1ccc(C(=O)N2CCN(Cc3ccccc3Br)CC2)cc1 | 59* | 0 | 0 | 3 | 1 | 8
CCOC(=O)CC(=O)CSc1nc(N)c2c3c(sc2n1)CCCC3 | 10 | 0 | -2 | -17 | / | /
Cc1[nH]c(=O)[nH]c1C(=O)CCCCC(=O)OCC(=O)Nc1ccccc1[N+](=O)[O-] | 113* | -1 | 0 | 9 | 115* | 93*
COC(=O)c1ccc(Nc2nc3ccccc3n3c(C)nnc23)cc1 | -3 | 0 | 2 | 4 | / | /
COc1ccc(CN2CCC(N3CCCC3)CC2)cc1 | 52* | 0 | 0 | -2 | 3 | 3
O=[N+]([O-])c1ccc(CN2CCN(C3CCCC3)CC2)cc1 | 61* | 0 | -1 | -3 | 1 | -4
C=CCc1ccccc1OCCOc1c(Cl)cc(/C=C2/C(=N)N3N=C(CC)SC3=NC2=O)cc1OCC | 7 | 0 | 0 | 4 | / | /
Clc1ccc(OCCN2CCCC2)c2ccccc12 | 53* | 0 | 2 | -7 | -9 | -5
O=C(C1CCCO1)N1CCN(C(=S)NCC2CCCO2)CC1 (stereo not given) | -1 | 0 | 0 | -4 | / | /
CCN(C(=O)c1ccccn1)c1nc2c(s1)CCc1oc(C)cc1-2 | 77* | 0 | 0 | -17 | 37* | 77*
O=C(Nc1ccc(N2CCC(NCc3n[nH]c4c3CCC4)CC2)cc1)c1ccccc1F | -15 | 0 | -1 | 1 | / | /

Compound activity as filed in PubChem.
